# “And” between values parts separate entries of the source, which are not always exact repeats. Equal entries are not always repeated.
# Key:
# Assay in all cases: growth inhibition (% activity, log2 RLU normalised to DMSO / staurosporine); higher = more growth inhibition
# Conditions in all cases: 33 µM
# DIPGX29 = system: DIPGX29 (H3.3 K27M diffuse intrinsic pontine glioma line)
# Outline: (§1)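 In triplicate, pHGG cell lines and H9-derived neural stem cells were treated for 7 days at 37 °C, 5% CO2 with approved drugs at a single final concentration of about 33 μM, added by pin tool. CellTiter-Glo luminescence, after log2 transformation, was normalised on each plate to % activity between solvent and positive control wells. Growth inhibition is reported as the median across replicates.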
# DIPGX37 = system: DIPGX37 (H3.3 K27M diffuse intrinsic pontine glioma line)
# Outline: as §1
# DIPGX7 = system: DIPGX7 (H3.3 K27M diffuse intrinsic pontine glioma line)
# Outline: as §1
# DIPGX9 = system: DIPGX9 (diffuse intrinsic pontine glioma line)
# Outline: as §1
# HGGX39 = system: HGGX39 (paediatric high-grade glioma line)
# Outline: as §1
# HGGX6 = system: HGGX6 (H3.3 G34R paediatric high-grade glioma line)
# Outline: as §1
# HNSC = system: HNSC
# Outline: as §1
# SUDIPGIV = system: SUDIPGIV (diffuse intrinsic pontine glioma line)
# Outline: as §1
# SUDIPGVI = system: SUDIPGVI (diffuse intrinsic pontine glioma line)
# Outline: as §1
# SUDIPGXIII = system: SUDIPGXIII (diffuse intrinsic pontine glioma line)
# Outline: as §1
SMILES,growth inhibition (DIPGX29),growth inhibition (DIPGX37),growth inhibition (DIPGX7),growth inhibition (DIPGX9),growth inhibition (HGGX39),growth inhibition (HGGX6),growth inhibition (HNSC),growth inhibition (SUDIPGIV),growth inhibition (SUDIPGVI),growth inhibition (SUDIPGXIII)
C[C@]12CCC(=O)C=C1CC[C@@H]1[C@@H]2[C@@H](O)C[C@@]2(C)[C@H]1CC[C@]2(O)C(=O)CO,1.76%,3.35%,0.297%,4.32%,3.81%,2.56%,-1.17%,-0.15%,3.46%,0.475%
O=P(O)(O)C(O)(Cn1ccnc1)P(=O)(O)O,0.235%,2.6%,0.072%,1.97%,2.08%,1.84%,1.26%,1.08%,4.43%,-0.376%
Clc1ccc(C(Cn2ccnc2)OCc2ccsc2Cl)c(Cl)c1 (stereo not given),4.62%,-2.6%,2.82%,4.52%,8.15%,7.53%,4.99%,13.7%,2.98%,5.65%
C[C@H](CS)C(=O)N1CCC[C@H]1C(=O)O,0.445%,-0.171%,1.27%,1.57%,1.84%,-1.72%,2.42%,-0.14%,-0.111%,-0.989%
Fc1ccc(C(c2ccc(F)cc2)N2CCN(C/C=C/c3ccccc3)CC2)cc1,4.97%,2.42%,6.22%,3.95%,9.77%,2.44%,14.4%,15.8%,5.18%,8.8%
CN(C)CCC(c1ccccc1)c1ccccn1 (stereo not given),1.43%,4.57%,2.52%,0.794%,3.82%,3.28%,1.8%,1.78%,2.2%,0.511%
CCOC(=O)c1ccc(C#Cc2ccc3c(c2)C(C)(C)CCS3)nc1,3.83%,-0.285%,6.1%,9.38%,8.54%,6.5%,6.59%,8.53%,4.1%,1.82%
CC1(C)S[C@@H]2[C@H](NC(=O)[C@H](N)c3ccc(O)cc3)C(=O)N2[C@H]1C(=O)O,-2.54% and 1.43%,-2.93% and 3.86%,-1.48% and 1.69%,0.486% and 1.84%,0.0264% and 2.87%,0.163% and 3.37%,-3.3% and 1.46%,-1.85% and 0.698%,-2.12% and 2.79%,7.41% and 0.66%
CN1[C@@H]2CC[C@H]1CC(OC(=O)c1c[nH]c3ccccc13)C2 (stereo not given in full),4.79%,5.76%,6.41%,23.4%,7.53%,1.59%,58.8%,9.21%,1.15%,0.619%
Oc1c(Cl)cc(Cl)c2cccnc12,4.67%,3.08%,4.55%,5.64%,6.44%,-1.25%,44.3%,3.67%,4.23%,2.6%
C[C@@H]1CC(=O)NN=C1c1ccc(NN=C(C#N)C#N)cc1,1.15%,-0.996%,1.39%,4.28%,4.26%,2.45%,5.57%,5.05%,1.51%,0.449%
CC1(C)S[C@@H]2[C@H](NC(=O)[C@H](N)c3ccccc3)C(=O)N2[C@H]1C(=O)O,0.915% and -0.852%,0.428% and -3.6%,-0.263% and 0.439%,2.01% and -1.14%,0.0853% and 0.776%,0.491% and -0.506%,-1.66% and -0.947%,0.0994% and -1.08%,1.4% and -3.54%,0.006% and 0.466%
CN(C)CCN(Cc1ccccc1)c1ccccn1,1.64%,2.34%,0.0331%,3.36%,5.32%,0.326%,-1.72%,-0.134%,1.29%,2.37%
[O-][n+]1cccc(CO)c1,-0.666%,1.68%,-0.893%,-0.317%,0.747%,0.543%,-0.142%,-0.682%,-0.214%,2.91%
CC(C(=O)O)c1ccc2c(c1)CC(=O)c1ccccc1S2 (stereo not given),1.3%,4.16%,2.06%,1.25%,2.45%,2.99%,1.66%,-1.48%,4.71%,0.56%
CN(C)CCOc1ccc(/C(=C(/CCCl)c2ccccc2)c2ccccc2)cc1,2.43%,1.15%,6.73%,0.45%,5.94%,5.5%,2.79%,2.82%,0.578%,-0.556%
